# Measured values published in article PMC4336329 (PLoS ONE, 2015).
# The campaign covered roughly 310,000 compounds. About 2,200 (0.71%) showed an effect of 50% or more. Effects have a minus sign here. What follows is part of a selection rich in strong results, with near analogues and random picks from the rest.
# Biological target: human ether-à-go-go-related gene (hERG) potassium channel (human, UniProt Q12809)
# Test: primary screen, population patch clamp on CHO cells stably expressing hERG; higher = less effect of the substance
# Chain of human ether-à-go-go-related gene (hERG) potassium channel (Q12809 whole entry, looked up): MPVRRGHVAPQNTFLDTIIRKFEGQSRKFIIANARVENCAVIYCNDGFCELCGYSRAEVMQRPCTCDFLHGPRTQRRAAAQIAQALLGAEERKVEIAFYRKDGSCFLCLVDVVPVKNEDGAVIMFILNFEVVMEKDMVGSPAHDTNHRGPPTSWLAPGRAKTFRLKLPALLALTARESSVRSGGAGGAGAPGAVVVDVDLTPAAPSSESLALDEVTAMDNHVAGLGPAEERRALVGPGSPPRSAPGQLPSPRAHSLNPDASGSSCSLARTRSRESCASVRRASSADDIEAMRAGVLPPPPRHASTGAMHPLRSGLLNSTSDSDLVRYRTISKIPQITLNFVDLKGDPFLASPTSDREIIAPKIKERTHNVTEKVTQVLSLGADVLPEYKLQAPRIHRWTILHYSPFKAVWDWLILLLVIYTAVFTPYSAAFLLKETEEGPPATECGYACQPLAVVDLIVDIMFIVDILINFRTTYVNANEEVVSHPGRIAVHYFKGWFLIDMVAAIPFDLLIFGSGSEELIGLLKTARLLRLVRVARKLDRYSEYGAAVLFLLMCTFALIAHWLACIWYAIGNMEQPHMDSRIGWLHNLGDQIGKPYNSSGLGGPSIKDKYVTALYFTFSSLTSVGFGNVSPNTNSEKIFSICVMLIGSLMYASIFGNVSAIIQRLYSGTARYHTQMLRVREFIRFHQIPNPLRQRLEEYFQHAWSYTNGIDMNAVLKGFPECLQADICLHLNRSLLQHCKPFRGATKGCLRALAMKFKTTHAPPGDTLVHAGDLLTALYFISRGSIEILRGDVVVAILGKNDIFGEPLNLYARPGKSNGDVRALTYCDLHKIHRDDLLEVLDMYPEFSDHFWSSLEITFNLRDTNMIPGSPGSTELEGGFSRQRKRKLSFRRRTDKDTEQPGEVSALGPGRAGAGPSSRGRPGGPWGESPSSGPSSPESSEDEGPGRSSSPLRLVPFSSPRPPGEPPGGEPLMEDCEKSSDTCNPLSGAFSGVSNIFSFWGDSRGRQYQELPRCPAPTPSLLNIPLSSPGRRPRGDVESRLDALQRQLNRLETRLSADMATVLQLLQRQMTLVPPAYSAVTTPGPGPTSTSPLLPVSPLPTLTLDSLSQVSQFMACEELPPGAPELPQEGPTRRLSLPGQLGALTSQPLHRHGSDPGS
row,SMILES,"hERG current change (%, negative = inhibition) at 1uM [%]"
1,COc1ccc(Nc2cc(C)nc3ccccc23)cc1.Cl,-15.6
2,CCCCCOc1ccc(/C=C/c2c([N+](=O)[O-])c(=O)n(C)c(=O)n2C)cc1,12.2
3,Cc1cc(C)nc(SCCC(=O)N(C)C)n1,11
4,CCOc1ccc(C(=O)CCC(=O)Nc2ccccc2C)cc1,12.5
5,C=CC[C@@H](C)CC(=O)C(CCCN=[N+]=[N-])SOOc1ccccc1 (stereo partly drawn),11.2
6,CCN(CC)S(=O)(=O)c1cc(C(=O)N(C)CC(=O)Nc2ccc(Cl)cc2)ccc1Cl,-1.15
7,CC(C)OC(=O)COc1cc(O)c2c(=O)cc(-c3ccccc3)oc2c1,10.8
8,COc1ccc(NC(=O)CN2CCN(S(=O)(=O)N3CCCCCC3)CC2)cc1,-60.8
9,Cc1ccccc1OCCN1CCC(Cc2ccccc2)CC1.O=C(O)C(=O)O,-10
10,CC1CN(CC(O)COc2ccc(C#N)cc2)CCN1CC(O)COc1ccc(C#N)cc1 (stereo not drawn),-86.2
11,COc1cccc(/C=C2\SC(N)=NC2=O)c1OS(=O)(=O)c1ccccc1,2.6
12,CCc1ccc(-n2nnnc2SCC(=O)Nc2ccc(NC(C)=O)cc2)cc1,20.4
13,Cc1cc(OCCN2CC(C)OC(C)C2)ccc1[N+](=O)[O-].O=C(O)C(=O)O (stereo not drawn),-5.36
14,COC(=O)c1ccc(CN2CCC(CO)(Cc3ccc(OC)cc3)CC2)cc1,-35.1
15,COc1ccc(C(CCN2CCCCC2)c2c(O)cc(OC)cc2OC)cc1 (stereo not drawn),-71.3
16,Cc1ccc(COC(=O)c2cc([N+](=O)[O-])ccc2N2CCOCC2)cc1,-21
17,CCOC(=O)C1CCN(Cc2ccc(Cl)nc2)CC1,11.6
18,O=C(ONC1=NCCCCC1)c1cccc([N+](=O)[O-])c1,11.8
19,Cc1nc(NC(=O)c2ccccc2[N+](=O)[O-])sc1C(=O)N(C)C,16.4

row,SMILES,"hERG current change (%, negative = inhibition) at 1uM [%]"
1,NC(=O)CN1CCN(Cc2ccc3c(c2)OCO3)CC1,22.5
2,COc1ccc(N2CCN(CC(O)COc3ccc(C)cc3C)CC2)cc1.Cl (stereo not drawn),-54.6
3,COCc1ccc(C(=O)N(C)CC2CCCN(CCc3ccc(OC)cc3)C2)o1 (stereo not drawn),-38.5
4,COc1ccc(CCN2CCCC(CN(C)C(=O)c3ccoc3)C2)cc1 (stereo not drawn),-32.6
5,COc1ccc(CCNc2nc(-c3cccnc3)cs2)cc1OC,23.6
6,O=C(OCC(=O)N(C1CCCCC1)C1CCCCC1)c1ccco1,9.71
7,O=C(NC1(C(F)(F)F)NC(=O)N(Cc2cccnc2)C1=O)c1ccncc1 (stereo not drawn),18.1
8,OCCC1CN(Cc2ccc(-n3cccn3)cc2)CCN1Cc1ccccc1 (stereo not drawn),-28.5
9,CCCCc1cc2c(s1)CCCC/C2=N/O,2.41
10,Cc1ccc(C)c(CN2C(=O)CSc3ccc(C(=O)NCC(C)CN4CCC(C)CC4)cc32)c1 (stereo not drawn),-70.4
11,COc1ccccc1NC(=O)Nc1ccc(N2CCOCC2)cc1,10.4
12,O=S(=O)(NC1CCC(NS(=O)(=O)c2c(F)cccc2F)CC1)c1ccc2c(c1)OCCO2 (stereo not drawn),10.7
13,CCCCCn1c(=NC(C)=O)c(C#N)cc2c(=O)n3ccccc3nc21,0.0455
14,C[C@H](OC(=O)n1ccnc1)[C@@H]1O[C@@]2(C)CCC[C@@H]1O2,15.1
15,COc1ccc(C2(c3cccc(O)c3OC)CCN(C(C)=O)CC2)cc1O,17.8
16,O=C(CCNS(=O)(=O)c1ccc(Cl)cc1)N1CCN(Cc2ccccc2)CC1,-16.1
17,O=c1[nH]c(CN2CCN(C/C=C/c3ccccc3)CC2)nc2ccccc12,-52.6
18,CCOC(=O)C1(CCOc2ccccc2)CCN(Cc2ccc(OCC)c(CO)c2)CC1,-82.4
19,CN(Cc1ccc(OC(F)F)cc1)C(=O)c1ccc(S(=O)(=O)N(C)c2ccccc2)cc1,-19.2

row,SMILES,"hERG current change (%, negative = inhibition) at 1uM [%]"
1,CCN1CCN(c2nc(-c3ccncc3)nc3ccccc23)CC1,-75.6
2,Cc1ccc2nc(-c3ccccn3)oc2c1,12.6
3,O=C(c1ccco1)N1CCCN(Cc2nc(Cc3ccccc3)no2)CC1,1.8
4,O=C1NC(=O)C(CCc2ccncc2)(CCc2ccncc2)C(=O)N1CCc1ccc(F)cc1,-77.1
5,Cc1ccc(Cn2c(=N)c(C(=O)NC3CCCC3)cc3c(=O)n4ccccc4nc32)cc1,-73.4
6,COc1cc(NC(=O)[C@H]2CSCN2C(=O)[C@@H]2CCC(=O)N2)cc(OC)c1OC,10.8
7,CCOC(=O)C1=C(Cc2ccc(F)cc2)C(=O)c2ccccc2C1=O,6.27
8,Cc1ccc(C(=O)c2cc(Br)ccc2N)cc1,12.5
9,Cc1ccc2c(c1)c1c(c(=O)n(-c3ccccc3C)c(=O)n1CC(=O)NCC1CCCO1)n2C (stereo not drawn),0.188
10,COc1ccc(CN2CCN(CCc3ccccc3)C(CCO)C2)c(O)c1 (stereo not drawn),-26.9
11,O=C(CCn1c(=O)sc2ccccc21)Nc1ccon1,4.85
12,CCN(CC)CCOC(=O)c1ccc(N/C=C(/C#N)c2nc(-c3cccc(OC)c3)cs2)cc1,13.7
13,C=CCn1c(=N)n(CC(O)COc2ccccc2OC)c2ccccc21.Cl (stereo not drawn),-43.5
14,O=c1cc(CO)oc(CN2CCCC2)c1O,-2.54
15,COc1ccc(C(=O)NC2CCCc3ccccc32)cc1OC1CCN(C(C)=O)CC1 (stereo not drawn),3.31
16,N=c1c(S(=O)(=O)c2ccc(Br)cc2)cc2c(=O)n3ccccc3nc2n1C1CCCCC1,21.1
17,O=C(Nc1ccccc1)C1=C[C@H](c2ccccc2)C[C@H](OCCCCO)O1,12.7
18,COc1ccc(C[C@H]2CN3C(=NC[C@H]3C)N2CCNC(=O)CCC2CCCCC2)cc1,-51.9
19,O=C(Nc1ccnn1C1CCN(Cc2ccccc2)CC1)c1ccccc1Cl,-53.1
